target: T1, GST-Nv-NF-kB (Ser allele) (Nematostella vectensis, UniProt A7UNT2 2-411); assay: protein-binding microarray (PBM); PBM: ~300 nM protein, 6 mM HEPES pH 7.8, 80 mM KCl, 0.5 mM EDTA, 0.5 mM EGTA, 6% glycerol, 35 ng/ul poly-dIdC, 1% milk, 1 h, room temperature; Ap Aiptasia and Nv Nematostella (sea anemones) / Co Capsaspora / Aq Amphimedon (sponge) / Dm Drosophila / Hu human; RHD is the Rel homology domain; high values mean tight binding; conditions: dsDNA, one strand shown
T1 sequence: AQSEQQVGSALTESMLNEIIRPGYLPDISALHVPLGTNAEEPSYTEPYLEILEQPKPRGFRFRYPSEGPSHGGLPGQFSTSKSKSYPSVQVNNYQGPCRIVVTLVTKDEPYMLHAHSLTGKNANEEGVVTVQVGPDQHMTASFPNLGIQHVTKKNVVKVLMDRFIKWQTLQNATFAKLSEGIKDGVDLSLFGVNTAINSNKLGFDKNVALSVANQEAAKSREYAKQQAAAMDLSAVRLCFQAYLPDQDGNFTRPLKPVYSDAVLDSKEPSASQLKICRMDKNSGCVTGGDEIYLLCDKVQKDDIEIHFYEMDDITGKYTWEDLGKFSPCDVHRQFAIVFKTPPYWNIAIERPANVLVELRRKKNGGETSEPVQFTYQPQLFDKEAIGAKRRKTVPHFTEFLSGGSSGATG

Row | Sequence | binding signal [z-score]
1 | CCGATTAACATCAGGATTTACCCTGATGTTAATCGGGTCTTGATTCGCTTGACGCTGCTG | 3.54
2 | CCGATTAACATCAAGGGAACTCCTGATGTTAATCGGGTCTTGATTCGCTTGACGCTGCTG | 1.27
3 | CCGATTAACATCACGGGAAAATCTGATGTTAATCGGGTCTTGATTCGCTTGACGCTGCTG | 6.4

target: T2, GST-Co-NF-kB (Capsaspora owczarzaki, UniProt F1ARL5 200-546); assay: as above; conditions: dsDNA, one strand shown
T2 sequence: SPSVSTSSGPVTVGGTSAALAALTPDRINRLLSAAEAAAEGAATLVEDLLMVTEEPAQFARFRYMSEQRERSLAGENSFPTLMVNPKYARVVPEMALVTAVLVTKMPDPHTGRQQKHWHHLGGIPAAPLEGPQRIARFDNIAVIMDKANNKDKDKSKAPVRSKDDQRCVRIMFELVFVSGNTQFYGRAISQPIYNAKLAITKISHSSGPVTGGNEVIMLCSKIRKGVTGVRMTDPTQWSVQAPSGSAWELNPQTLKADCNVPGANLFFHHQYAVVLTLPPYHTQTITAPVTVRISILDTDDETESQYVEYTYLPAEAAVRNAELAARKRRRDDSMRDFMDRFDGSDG

Row | Sequence | binding signal [z-score]
4 | CCGATTAACATCAGGGGAAATGATGATGTTAATCGGGTCTTGATTCGCTTGACGCTGCTG | 7.35
5 | CCGATTAACATCACAACTTCCCCTGATGTTAATCGGGTCTTGATTCGCTTGACGCTGCTG | 5.34
6 | CCGATTAACATCACGGGGATTTATGATGTTAATCGGGTCTTGATTCGCTTGACGCTGCTG | 4.67
7 | CCGATTAACATCAGGGACTCCCCTGATGTTAATCGGGTCTTGATTCGCTTGACGCTGCTG | 4.68
8 | CCGATTAACATCAGGGAATTACCTGATGTTAATCGGGTCTTGATTCGCTTGACGCTGCTG | 5.01
9 | CCGATTAACATCAGGGGGCAATATGATGTTAATCGGGTCTTGATTCGCTTGACGCTGCTG | 4.37
10 | CCGATTAACATCACCCACCCCCCTGATGTTAATCGGGTCTTGATTCGCTTGACGCTGCTG | 3.74
11 | CCGATTAACATCAAGGGAGTCCCTGATGTTAATCGGGTCTTGATTCGCTTGACGCTGCTG | 1.18
12 | CCGATTAACATCACTTATCCCCCTGATGTTAATCGGGTCTTGATTCGCTTGACGCTGCTG | 6.68
13 | CCGATTAACATCAGGACTCCCCCTGATGTTAATCGGGTCTTGATTCGCTTGACGCTGCTG | 4.97
14 | CCGATTAACATCAGCATCCCCCCTGATGTTAATCGGGTCTTGATTCGCTTGACGCTGCTG | 4.85
15 | CCGATTAACATCAAAAAGTCCCCTGATGTTAATCGGGTCTTGATTCGCTTGACGCTGCTG | 5.57
16 | CCGATTAACATCAACAAAATCCCTGATGTTAATCGGGTCTTGATTCGCTTGACGCTGCTG | 1.89
17 | CCGATTAACATCAAGGGGGTTTCTGATGTTAATCGGGTCTTGATTCGCTTGACGCTGCTG | 2.34
18 | CCGATTAACATCAAAAATCCCCCTGATGTTAATCGGGTCTTGATTCGCTTGACGCTGCTG | 8.5
19 | CCGATTAACATCAGACATTCCCCTGATGTTAATCGGGTCTTGATTCGCTTGACGCTGCTG | 5.38
20 | CCGATTAACATCAGTATTTCCCATGATGTTAATCGGGTCTTGATTCGCTTGACGCTGCTG | 3.66
21 | CCGATTAACATCAGGACATTCCCTGATGTTAATCGGGTCTTGATTCGCTTGACGCTGCTG | 1.36
22 | CCGATTAACATCAGGGGTATTACTGATGTTAATCGGGTCTTGATTCGCTTGACGCTGCTG | 3.37
23 | CCGATTAACATCAATACTTCCCCTGATGTTAATCGGGTCTTGATTCGCTTGACGCTGCTG | 6.89

Row | Sequence | binding signal [z-score]
24 | CCGATTAACATCAAATAATACCCTGATGTTAATCGGGTCTTGATTCGCTTGACGCTGCTG | 1.91
25 | CCGATTAACATCAAATTTCCCACTGATGTTAATCGGGTCTTGATTCGCTTGACGCTGCTG | 4.39
26 | CCGATTAACATCAGGGGGAAAAATGATGTTAATCGGGTCTTGATTCGCTTGACGCTGCTG | 11.6
27 | CCGATTAACATCAAGGGGGATTATGATGTTAATCGGGTCTTGATTCGCTTGACGCTGCTG | 4.73
28 | CCGATTAACATCAAGGGGGATTCTGATGTTAATCGGGTCTTGATTCGCTTGACGCTGCTG | 4.93
29 | CCGATTAACATCAAGGGGGTTTATGATGTTAATCGGGTCTTGATTCGCTTGACGCTGCTG | 2.54
30 | CCGATTAACATCAGAGACCCCCCTGATGTTAATCGGGTCTTGATTCGCTTGACGCTGCTG | 2.4
31 | CCGATTAACATCAAGGGGGAATATGATGTTAATCGGGTCTTGATTCGCTTGACGCTGCTG | 7.86
32 | CCGATTAACATCAAGGGGAATAATGATGTTAATCGGGTCTTGATTCGCTTGACGCTGCTG | 7.2
33 | CCGATTAACATCAATTCTCCCCCTGATGTTAATCGGGTCTTGATTCGCTTGACGCTGCTG | 10.7
34 | CCGATTAACATCAGGGGGGAATATGATGTTAATCGGGTCTTGATTCGCTTGACGCTGCTG | 10.2
35 | CCGATTAACATCAGGATTACCCATGATGTTAATCGGGTCTTGATTCGCTTGACGCTGCTG | 1.67
36 | CCGATTAACATCAACGAATTCCCTGATGTTAATCGGGTCTTGATTCGCTTGACGCTGCTG | 2.64
37 | CCGATTAACATCACGTTTTCCCCTGATGTTAATCGGGTCTTGATTCGCTTGACGCTGCTG | 8.47
38 | CCGATTAACATCAACGGATTCCCTGATGTTAATCGGGTCTTGATTCGCTTGACGCTGCTG | 2.89
39 | CCGATTAACATCAGGGAAATCTATGATGTTAATCGGGTCTTGATTCGCTTGACGCTGCTG | 4.52
40 | CCGATTAACATCAGGGGAAAGTATGATGTTAATCGGGTCTTGATTCGCTTGACGCTGCTG | 7.64
41 | CCGATTAACATCAGGATTTACCCTGATGTTAATCGGGTCTTGATTCGCTTGACGCTGCTG | 1.85
42 | CCGATTAACATCAAGGGAACTCCTGATGTTAATCGGGTCTTGATTCGCTTGACGCTGCTG | 1.28
43 | CCGATTAACATCACGGGAAAATCTGATGTTAATCGGGTCTTGATTCGCTTGACGCTGCTG | 5.43
